The entries come from a sample that favours hits as a whole.
IL-1B inflam inh: inhibitors of inflammasome signaling (IL-1 beta secretion); THP-1 LPS/ATP IL-1B secretion, AlphaLISA, 16 h; hits give low values; activity change, % at 57.5 µM; actives 4.7% (n = 360,000); AID 743279; in the data active = activity change below about -50%; inconclusive = mostly about -30% to -49%
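Secreted IL-1B measured by AlphaLISA bead assay after 16 h compound exposure of THP-1 cells; compounds (final up to 57.5 uM) added 1 h before LPS (250 ng/mL) and ATP (1.25 mM) stimulation; lower signal means less secretion.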
12-LOX inh: inhibitors of human 12S-lipoxygenase ALOX12; AID 1671190; actives 1.1% (n = 580,000); Potency, µM (series often up to 108 µM), actives largely listed as inhibitors; purified 12hLO, xylenol orange hydroperoxide absorbance
Target sequence (P18054 whole entry, looked up): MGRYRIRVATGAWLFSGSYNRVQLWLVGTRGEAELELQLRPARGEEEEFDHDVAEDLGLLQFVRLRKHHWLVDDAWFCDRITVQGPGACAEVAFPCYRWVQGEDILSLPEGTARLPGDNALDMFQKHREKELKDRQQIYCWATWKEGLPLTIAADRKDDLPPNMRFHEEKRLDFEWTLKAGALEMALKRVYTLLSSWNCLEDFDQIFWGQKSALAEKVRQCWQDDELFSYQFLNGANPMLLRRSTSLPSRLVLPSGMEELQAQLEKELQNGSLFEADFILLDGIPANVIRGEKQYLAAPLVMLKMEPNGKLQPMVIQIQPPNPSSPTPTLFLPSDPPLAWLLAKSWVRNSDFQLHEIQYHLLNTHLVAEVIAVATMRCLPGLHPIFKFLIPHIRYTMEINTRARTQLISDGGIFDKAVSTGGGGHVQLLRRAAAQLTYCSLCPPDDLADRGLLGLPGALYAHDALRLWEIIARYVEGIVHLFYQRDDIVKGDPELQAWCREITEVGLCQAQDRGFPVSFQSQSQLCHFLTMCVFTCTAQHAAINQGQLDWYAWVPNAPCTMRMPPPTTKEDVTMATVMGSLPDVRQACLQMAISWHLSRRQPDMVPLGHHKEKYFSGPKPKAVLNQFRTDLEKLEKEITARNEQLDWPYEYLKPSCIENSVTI
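Purified human 12hLO (150 nM final) in 25 mM Hepes, 0.01% Triton X-100, pH 7.0 was preincubated 15 min at room temperature with compound. Then 40 uM arachidonic acid was added, 30 min. Hydroperoxide was read by Fe-XO absorbance ratio 573/405 nm.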
HT1080-NT tox: kills 2HG-producing HT-1080-NT fibrosarcoma cells; AID 686970; HT-1080-NT fibrosarcoma viability, CellTiter-Glo ATP luminescence, 48 h; actives 1.6% (n = 360,000); Potency, µM (titrated, usually from 46.1 µM), hits mostly cytotoxic;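 note: NT is the 2HG producing partner of a matched IDH1 knockdown line; nearly all actives have a fitted effect of over 55% in size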
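Compounds were tested in concentration-response format on HT-1080-NT cells for 48 hours at 37 degrees C. Cell viability came from CellTiter-Glo luminescence; curves were classified by r2, response magnitude and activity.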
HT1080 IDH1KD tx: HT-1080 IDH1 knockdown cell toxicity (counter line) | HT-1080 IDH1 knockdown viability, ATP luminescence, 48 h | Potency, µM (doses to about 46.1 µM), actives largely listed as cytotoxic | actives 2% (n = 360,000)
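Luminescent ATP read-out (CellTiter-Glo, 10 min at room temperature) after 48 h compound exposure at 37 °C gave viability of IDH1-knockdown HT-1080 cells. Activity was normalised to DMSO and cell-free wells, then fitted as concentration-response curves.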
TDP1 cell noCPT: qHTS for Inhibitors of human tyrosyl-DNA phosphodiesterase 1 (TDP1): qHTS in cells in absence of CPT; DT40 Tdp1-/- hTDP1 cells, no CPT, ATP luminescence, 48 h; Potency, µM (doses to about 46.2 µM), most hits filed as inhibitors; actives 15% (n = 420,000); AID 686978, 2013; note: nearly all actives have a fitted effect of over 55% in size
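Camptothecin absent (DMSO only). Human TDP1-complemented DT40 knockout cells, 400 cells/well, 37 °C for minimum 48 hr; ATP measured via CellTiter-Glo, 30 min dark incubation, luminescence.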
TDP1 cell CPT: DT40-hTDP1 cell growth loss with CPT. actives 12% (n = 420,000). chicken DT40 Tdp1-/-;hTDP1 cells + 20 nM CPT, ATP luminescence, 48 h. Potency, µM (doses to about 46.2 µM), actives largely listed as inhibitors; note: nearly all actives have a fitted effect of over 55% in size
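Chicken DT40 Tdp1-/- cells stably complemented with human TDP1 were seeded at 400 cells/well in medium containing 20 nM camptothecin, exposed to pin-transferred compounds, and grown at 37 °C for at least 48 hr. Viability was read as ATP luminescence.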
Each line names hits and unclear results; the compound was inactive in the other large screens; ! = not confirmed by another sample. Unless noted, calls come from the whole dose curve; as a rule, active = well fitted curve in the direction sought with a large enough effect; inconclusive = small, poorly fitted or top-dose-only effect, or another doubt; inactive = no such curve, though single readings can be large; an effect the other way counts as inactive or inconclusive.

CC(C)N1C(=O)CC(Nc2cccc3cccc(N)c23)C1=O (stereo unspecified)	TDP1 cell noCPT 21µM, TDP1 cell CPT 23µM
CCn1c(C(=O)N2CCC(C(=O)NCCCSC3CCCCC3)CC2)cc2sccc21	TDP1 cell noCPT 18µM, TDP1 cell CPT inconclusive
COc1ccc2cc(/C=C3\SC(=O)NC3=O)ccc2c1	none (no result: IL-1B inflam inh, HT1080-NT tox, HT1080 IDH1KD tx, TDP1 cell noCPT, TDP1 cell CPT)
O=C1CCc2cc(C(=O)NCCc3ccc4c(c3)OCO4)ccc2N1	none (no result: IL-1B inflam inh, HT1080-NT tox, HT1080 IDH1KD tx, TDP1 cell noCPT, TDP1 cell CPT)
Fc1ccc(-c2csc(=Nc3cccc(C(F)(F)F)c3)n2Cc2ccc3c(c2)OCO3)cc1	12-LOX inh inconclusive, TDP1 cell noCPT 13µM, TDP1 cell CPT 13µM (no result: IL-1B inflam inh, HT1080-NT tox, HT1080 IDH1KD tx)
CCOc1ccc2ncc(S(=O)(=O)c3ccccc3)c(N3CCCCC3)c2c1	none (no result: IL-1B inflam inh, HT1080-NT tox, HT1080 IDH1KD tx, TDP1 cell noCPT, TDP1 cell CPT)
CN1CCC(=O)N([C@H](CSc2ccccc2)Cc2ccccc2)CC1	TDP1 cell noCPT inconclusive, TDP1 cell CPT inconclusive
O=C(Nc1cccc(Cl)c1)c1cc(-c2ccc3c(c2)OCCO3)on1	TDP1 cell noCPT 12µM, TDP1 cell CPT inconclusive (no result: IL-1B inflam inh, HT1080-NT tox, HT1080 IDH1KD tx)
O=C(Nc1ccc([N+](=O)[O-])cc1)Nc1ccc(OC(F)F)c(Cl)c1	IL-1B inflam inh -88.8, HT1080-NT tox inconclusive, HT1080 IDH1KD tx inconclusive, TDP1 cell noCPT 1.64µM, TDP1 cell CPT 2.31µM
O=C(CCc1cccnc1)NCCc1c[nH]c2ccccc12	none (no result: IL-1B inflam inh, HT1080-NT tox, HT1080 IDH1KD tx, TDP1 cell noCPT, TDP1 cell CPT)
CCn1c(SCc2cccnc2)nc2c1c(=O)n(C)c(=O)n2C	none
Cc1nc(N2CCOCC2)c2oc3ccccc3c2n1	TDP1 cell noCPT 18µM, TDP1 cell CPT inconclusive
Cc1ccc2nc3n(c(=O)c2c1)-c1cc2ccccc2cc1C(=O)NC3Cc1ccccc1 (stereo unspecified)	HT1080-NT tox inconclusive, HT1080 IDH1KD tx 15µM, TDP1 cell noCPT 16µM, TDP1 cell CPT 23µM
O=C(NNc1nc2ccccc2s1)c1ccc(F)cc1	none
COC(=O)c1ccc(COc2ccc(CNCc3ccc(Cl)cc3)cc2)cc1	none
CCN(CC)CCCNC(=O)C1CCN(C(=O)c2cc3sccc3n2Cc2ccc(F)cc2)CC1	12-LOX inh inconclusive, HT1080-NT tox inconclusive, HT1080 IDH1KD tx inconclusive
COc1cccc(-c2ccc(NC(=O)C3CCCN(Cc4ccco4)C3)cc2)c1 (stereo unspecified)	IL-1B inflam inh -80, TDP1 cell noCPT 16µM, TDP1 cell CPT inconclusive
COc1ccccc1Nc1ncc(C(=O)N2CCN(Cc3ccc(OC)c(OC)c3OC)CC2)c2ccccc12	IL-1B inflam inh -73, HT1080-NT tox inconclusive, TDP1 cell noCPT inconclusive, TDP1 cell CPT 18µM
CCCCCn1c(N2CCN(c3cccc(Cl)c3)CC2)nc2c1c(=O)[nH]c(=O)n2C	IL-1B inflam inh inconclusive, TDP1 cell noCPT 23µM, TDP1 cell CPT 21µM
COc1cc(OC)cc(C(=O)NCC(=O)N2CCN(S(=O)(=O)c3ccc4ccccc4c3)CC2)c1	none (no result: IL-1B inflam inh, HT1080-NT tox, HT1080 IDH1KD tx, TDP1 cell noCPT, TDP1 cell CPT)
CCOC(=O)c1cc(C(=O)c2cccs2)n2ccc(C(C)=O)cc12	TDP1 cell noCPT 23µM, TDP1 cell CPT inconclusive
CCOC(=O)C[n+]1c(C)ccc2c1CCC2	none
O=C(NCc1ccc(Cl)c(Cl)c1)c1ccc2c(c1)OCO2	HT1080-NT tox inconclusive, HT1080 IDH1KD tx inconclusive
Cc1ncc(CN2CCCC(C(=O)Nc3ccc(-c4ccco4)cc3)C2)n1C (stereo unspecified)	TDP1 cell noCPT 21µM, TDP1 cell CPT inconclusive
CCn1c2ccccc2c2cc(NC(=O)c3ccc(C)c([N+](=O)[O-])c3)ccc21	TDP1 cell noCPT 3.3µM, TDP1 cell CPT 5.8µM
Cc1oc(-c2cccc(Cl)c2)nc1CN1CCN(C(=O)c2ccco2)CC1	12-LOX inh 35.5µM (no result: IL-1B inflam inh, HT1080-NT tox, HT1080 IDH1KD tx, TDP1 cell noCPT, TDP1 cell CPT)

Assay outcomes: PubChem BioAssay, National Center for Advancing Translational Sciences (NCATS)
